Consider 73 molecules from the antibiotic and cytotoxicity screens of Wong et al. (2023).

Screen size: about 39,000 compounds; about 3,300 (8.5%) were called active. Only a selection was taken, and actives are over-represented in it overall.

This test relates to HepG2. Description: cytotoxicity call (relative viability < 0.9). Particulars: 10 µM.
As to `Cc1ccc(S(=O)(=O)Nc2ccc3c(c2)C(=O)N([C@@H](C)CO)C[C@@H](C)[C@H](CN(C)S(=O)(=O)c2ccc(C)cc2)OCCCC[C@@H](C)O3)cc1`, the cytotoxicity call is “active”. The entry for `Nc1c2ccccc2nc2ccccc12` is “active”; for `CCS(=O)(=O)N1CCC[C@]2(C(=O)NCC3CC3)CN(Cc3cnn(C)c3)C[C@H]2C1` it is “inactive”. Take `C[C@H]1CCCCO[C@H](CN(C)Cc2ccc(C(F)(F)F)cc2)[C@@H](C)CN([C@@H](C)CO)C(=O)c2cc(NC(=O)Nc3ccccc3)ccc2O1`: the cytotoxicity call is “active”. The value for `C[C@H]1CN([C@@H](C)CO)C(=O)Cc2cc(NC(=O)Nc3ccc4c(c3)OCO4)ccc2O[C@H]1CN(C)Cc1ccc(Oc2ccccc2)cc1` was “inactive”; that for `O=C(C[C@H]1CC[C@H]2[C@@H](COC[C@H](O)CN2C(=O)Nc2ccc(Cl)cc2)O1)NC1Cc2ccccc2C1` was “inactive”. The entry for `C[C@H](CO)N1C[C@H](C)[C@H](CN(C)Cc2ccc(Oc3ccccc3)cc2)Oc2c(NC(=O)Nc3ccc(C(F)(F)F)cc3)cccc2C1=O` is “inactive”. The entry for `O=C(NCCNS(=O)(=O)c1cccc2nonc12)[C@H]1COc2ccccc2O1` is “inactive”; for `C[C@@H]1CN([C@H](C)CO)C(=O)c2cc(NS(=O)(=O)c3ccccc3)ccc2O[C@@H]1CN(C)C(=O)Nc1cccc2ccccc12` it is “active”.

`Cc1noc(C)c1S(=O)(=O)N(C)C[C@H]1Oc2ccc(NS(C)(=O)=O)cc2C(=O)N([C@@H](C)CO)C[C@H]1C`: the cytotoxicity call was “inactive”. The value for `O=C(C[C@@H]1C[C@@H]2c3cc(NC(=O)Nc4ccc(C(F)(F)F)cc4)ccc3O[C@@H]2[C@H](CO)O1)NCCc1ccccc1` was “inactive”; that for `COc1ccsc1C(N)=O` was “inactive”; that for `C[C@H](CO)N1C[C@H](C)[C@@H](CN(C)C)Oc2ccc(NS(=O)(=O)c3ccc(Cl)cc3)cc2CC1=O` was “inactive”.

`COc1ccc(NC(=O)Nc2ccc3c(c2)C(=O)N([C@H](C)CO)C[C@@H](C)[C@@H](CN(C)Cc2ccc4c(c2)OCO4)OCCCC[C@@H](C)O3)cc1`: the cytotoxicity call is “active”. The value for `C[C@H]1CN([C@@H](C)CO)C(=O)c2cccc(NC(=O)Nc3ccccc3)c2O[C@H]1CN(C)Cc1ccc(Oc2ccccc2)cc1` was “inactive”; that for `CN(C)CN1C(=O)c2ccccc2C1=O` was “inactive”. The value for `C[C@@H]1CN([C@H](C)CO)C(=O)c2cc(NC(=O)Nc3cccc4ccccc34)ccc2O[C@H]1CN(C)C(=O)Nc1cccc2ccccc12` was “inactive”. Take `CO[C@H]1CN(C)C(=O)c2cc(NS(=O)(=O)c3cn(C)cn3)ccc2OC[C@@H](C)N(Cc2cccc(F)c2)C[C@@H]1C`: the cytotoxicity call is “inactive”. The entry for `CC1(C)C[C@H](c2nc(-c3ccccc3)cs2)CCS1` is “active”; for `C[C@H]1CCCCO[C@H](CN(C)Cc2ccc3c(c2)OCO3)[C@@H](C)CN([C@@H](C)CO)C(=O)c2cc(NC(=O)Nc3ccc(C(F)(F)F)cc3)ccc2O1` it is “active”; for `COc1ccc(CN(C)C[C@H]2OCCCC[C@H](C)Oc3ccc(NC(=O)Nc4ccc5c(c4)OCO5)cc3C(=O)N([C@H](C)CO)C[C@@H]2C)cc1` it is “inactive”. The value for `O=C1O[C@H](c2ccccc2)[C@H](c2ccccc2)N2[C@H]1[C@@H](C(=O)O)[C@]1(C(=O)Nc3ccc(C#CC4=CCCCC4)cc31)[C@H]2C1CCCCC1` was “active”; that for `Cc1ccc(S(=O)(=O)Nc2ccc3c(c2)CC(=O)N([C@@H](C)CO)C[C@@H](C)[C@H](CN(C)Cc2ccc(C(F)(F)F)cc2)O3)cc1` was “inactive”. The entry for `O=C(C[C@@H]1CC[C@H]2[C@@H](COC[C@@H](O)CN2C(=O)c2cnccn2)O1)NCc1ccc(Oc2ccccc2)cc1` is “inactive”. As for `Cc1noc(C)c1NC(=O)Nc1ccc2c(c1)C(=O)N([C@H](C)CO)C[C@H](C)[C@@H](CN(C)Cc1ccccc1)OCCCC[C@H](C)O2`, the cytotoxicity call was “inactive”. On to `C[C@H](CO)N1C[C@H](C)[C@H](CN(C)Cc2cccc(C(F)(F)F)c2)Oc2ncc(-c3cccc(C(F)(F)F)c3)cc2C1=O`, for which the cytotoxicity call is “inactive”. As for `C[C@@H]1CCCCO[C@@H](CN(C)C(=O)Nc2cccc3ccccc23)[C@@H](C)CN([C@@H](C)CO)C(=O)c2cc(NC(=O)c3ccccc3)ccc2O1`, the cytotoxicity call is “inactive”. Take `Cc1noc(C)c1NC(=O)Nc1ccc2c(c1)C(=O)N([C@@H](C)CO)C[C@H](C)[C@H](CN(C)S(=O)(=O)c1ccc(F)cc1)OCCCC[C@H](C)O2`: the cytotoxicity call was “inactive”. The entry for `C[C@H]1CN([C@@H](C)CO)C(=O)c2cc(NS(=O)(=O)c3cccs3)ccc2O[C@H]1CN(C)S(=O)(=O)c1cccs1` is “inactive”. The value for `COc1ccc(S(=O)(=O)N(C)C[C@H]2Oc3ncc(C#CC4(O)CCCC4)cc3C(=O)N([C@@H](C)CO)C[C@H]2C)cc1` was “inactive”; that for `C[C@H]1CN([C@@H](C)CO)C(=O)Cc2cc(NC(=O)Cn3cnnn3)ccc2O[C@H]1CN(C)C(=O)Nc1ccc2c(c1)OCO2` was “inactive”; that for `CC(C)NC(=O)N(C)C[C@H]1Oc2c(NC(=O)NC3CCCCC3)cccc2C(=O)N([C@H](C)CO)C[C@H]1C` was “inactive”.

Take `C[C@H]([C@@H](N)C(=O)N[C@H](C(=O)O)[C@H]1O[C@@H](n2ccc(O)cc2=O)[C@@H](O)[C@H]1O)[C@@H](C)c1ccc(O)cn1`: the cytotoxicity call was “inactive”. The value for `Cn1c(=O)cnn(CCCCN2CCN(c3ncccn3)CC2)c1=O` was “inactive”. The entry for `O=C1CSC(=Nc2nccs2)N1` is “inactive”; for `C[C@@H]1CN([C@H](C)CO)C(=O)Cc2cc(NC(=O)Nc3ccc(C(F)(F)F)cc3)ccc2O[C@@H]1CN(C)S(=O)(=O)c1ccc(Cl)cc1` it is “active”; for `COc1ccc(cc1)CN1C[C@]2(CN(C2)C(=O)Cc2ccncc2)c2c([nH]c3cc(ccc23)OC)[C@H]1CO` it is “inactive”. The value for `COc1ccc([C@@H]([C@H](Cc2ccccc2)OC(C)=O)N2C[C@H]3[C@@H]([C@@H](O)c4ccccc4)ON(C)[C@H]3[C@@H]2Cc2ccccc2)cc1` was “active”; that for `COC(=O)c1cnn2c(=O)cc(C)[nH]c12` was “inactive”; that for `COc1cc(-c2coc3cc(OCc4ccccc4)c(OC)c(O)c3c2=O)cc(OCc2ccccc2)c1OC` was “inactive”.

`O=C(C[C@@H]1CC[C@H]2[C@@H](COC[C@@H](O)CN2S(=O)(=O)c2ccccc2)O1)N[C@@H]1CCN(Cc2ccccc2)C1`: the cytotoxicity call is “inactive”. The entry for `COc1ccc(S(=O)(=O)Nc2ccc3c(c2)C(=O)N([C@H](C)CO)C[C@H](C)[C@H](CN(C)Cc2ccc(Cl)c(Cl)c2)OCCCC[C@@H](C)O3)cc1` is “active”; for `C[C@H](CO)N1C[C@H](C)[C@@H](CN(C)CC2CCCCC2)OCCCC[C@H](C)Oc2ccc(NC(=O)Nc3ccc(C(F)(F)F)cc3)cc2C1=O` it is “active”; for `C[C@H]1CN([C@@H](C)CO)C(=O)Cc2cc(NC(=O)Cc3ccccc3)ccc2O[C@H]1CN(C)Cc1ccc(C(F)(F)F)cc1` it is “inactive”. The value for `O=C(CN1CCOCC1)NCC[C@@H]1CC[C@@H](NS(=O)(=O)c2ccc(F)cc2)[C@@H](CO)O1` was “inactive”. The entry for `Cc1ccc(S(=O)(=O)N(C)C[C@@H]2OCCCC[C@H](C)Oc3ccc(NC(=O)Nc4ccc(C(F)(F)F)cc4)cc3C(=O)N([C@H](C)CO)C[C@@H]2C)cc1` is “inactive”; for `C[C@H]1CCCCO[C@@H](CN(C)C(=O)NC2CCCCC2)[C@@H](C)CN([C@@H](C)CO)C(=O)c2cc(NC(=O)NC3CCCCC3)ccc2O1` it is “inactive”; for `CCC[C@@]1(CCc2ccccc2)CC(=O)[C@@H]([C@H](CC)c2cccc(NS(=O)(=O)c3ccc(C(F)(F)F)cn3)c2)C(=O)O1` it is “inactive”.

As for `C[C@@H]1CN([C@@H](C)CO)C(=O)c2cccc(NC(=O)c3ccncc3)c2O[C@@H]1CN(C)Cc1ccc(Oc2ccccc2)cc1`, the cytotoxicity call is “inactive”.

Take `CN1CCN(C(=O)C[C@H]2CC[C@@H]3[C@H](COC[C@H](O)CN3Cc3ccc4c(c3)OCO4)O2)CC1`: the cytotoxicity call was “inactive”. The entry for `C=CCNS(=O)(=O)c1cccc2nonc12` is “inactive”; for `COCC#Cc1cnc2c(c1)C(=O)N([C@@H](C)CO)C[C@H](C)[C@H](CN(C)C(=O)c1cnccn1)O2` it is “inactive”. The entry for `C[C@H]1CCCCO[C@@H](CN(C)C(=O)Nc2cccc3ccccc23)[C@@H](C)CN([C@@H](C)CO)C(=O)c2cc(NS(C)(=O)=O)ccc2O1` is “inactive”; for `O=C(C[C@H]1CC[C@H]2[C@@H](COC[C@H](O)CN2S(=O)(=O)c2ccc(F)cc2)O1)N[C@H]1CCN(Cc2ccccc2)C1` it is “inactive”; for `CCS(=O)(=O)N1C[C@]2(C1)CN([C@@H](CO)c1c2c2ccc(cc2n1C)OC)C(=O)c1ccc(cc1)F` it is “inactive”. The entry for `C[C@@H]1CN([C@@H](C)CO)C(=O)Cc2cc(NC(=O)c3ccncc3)ccc2O[C@@H]1CN(C)S(=O)(=O)c1cccs1` is “active”; for `C[C@@H]1CN([C@H](C)CO)C(=O)c2cccc(NS(=O)(=O)c3cccs3)c2O[C@@H]1CN(C)Cc1ccc(Cl)c(Cl)c1` it is “inactive”; for `C[C@H]1CN([C@@H](C)CO)C(=O)c2cc(C#Cc3ccccc3F)cnc2O[C@@H]1CN(C)S(=O)(=O)c1ccccc1F` it is “inactive”. Consider `Cc1ccc(S(=O)(=O)Nc2ccc3c(c2)C(=O)N([C@@H](C)CO)C[C@H](C)[C@H](CN(C)C(=O)Nc2ccc(F)cc2)OCCCC[C@@H](C)O3)cc1`, for which the cytotoxicity call was “inactive”. The entry for `Cc1noc(C)c1S(=O)(=O)N(C)C[C@H]1Oc2c(NS(=O)(=O)c3cn(C)cn3)cccc2C(=O)N([C@@H](C)CO)C[C@H]1C` is “inactive”. Consider `C[C@@H]1CCCCO[C@@H](CN(C)C(=O)C2CCCCC2)[C@@H](C)CN([C@H](C)CO)C(=O)c2cc(NC(=O)Nc3ccc(C(F)(F)F)cc3)ccc2O1`, for which the cytotoxicity call was “inactive”. The entry for `C[C@@H]1CN([C@@H](C)CO)S(=O)(=O)c2ccc(C#Cc3ccc(F)cc3)cc2O[C@@H]1CN(C)C(=O)CN(C)C` is “inactive”; for `C[C@@H]1CN([C@H](C)CO)C(=O)c2cc(NS(=O)(=O)c3ccc(F)cc3)ccc2O[C@@H](C)CCCCO[C@H]1CN(C)C(=O)Nc1ccc(F)cc1` it is “inactive”.

`COc1ccc(cc1)CN1C[C@]2(CN(C2)S(=O)(=O)c2cn(cn2)C)c2c([nH]c3cc(ccc23)OC)[C@H]1CO`: the cytotoxicity call was “inactive”.

On to `c1ccc(-c2cc(-c3ccccc3)n(-c3ccccc3)n2)cc1`, for which the cytotoxicity call is “inactive”.

On to `C[C@H]1CN([C@@H](C)CO)C(=O)CCCn2nncc2CO[C@@H]1CN(C)C(=O)Nc1ccccc1C(F)(F)F`, for which the cytotoxicity call was “inactive”.

In the case of `C[C@@H]1CN([C@H](C)CO)C(=O)c2cccc(NS(=O)(=O)c3ccccc3)c2O[C@H]1CN(C)Cc1ccc(-c2ccccc2)cc1`, the cytotoxicity call is “inactive”.

Take `C[C@H](CO)N1C[C@H](C)[C@@H](CN(C)C(=O)Nc2cccc3ccccc23)Oc2ccc(NC(=O)C3CCCCC3)cc2C1=O`: the cytotoxicity call was “inactive”. The entry for `N[C@@H](CCc1ccccc1Cl)c1ccc2c(c1)OCCO2` is “active”; for `Nc1ncnc2c1ncn2C1OC(CO)C(O)C1O` (centres undefined) it is “inactive”. The entry for `C[C@H](CO)N1C[C@H](C)[C@H](CN(C)Cc2ccc3c(c2)OCO3)OCCCC[C@H](C)Oc2ccc(NC(=O)Nc3ccc4c(c3)OCO4)cc2C1=O` is “active”; for `C=CCC[C@@H](Cc1ccc(F)cc1)C(=O)OC[C@@H](Cc1c[nH]c2ccccc12)NC(=O)[C@H](CC=C)CC(=O)N(CCO)Cc1ccccc1` it is “active”. The entry for `C[C@H]1CN([C@@H](C)CO)C(=O)c2cccc(NS(=O)(=O)c3cccs3)c2O[C@@H]1CN(C)C(=O)Nc1cccc2ccccc12` is “active”.
